Screening results as filed in PubChem BioAssay.
Rows were chosen to be rich in hits. Some 2.7% of all compounds tested hit in one or more screens of this group.
Nrf2 block: Nrf2 qHTS screen for inhibitors; Potency, µM (titrated, usually from 46 µM), inactives show at the top dose activity change, negative = inhibition, actives largely listed as inhibitors; A549 ARE-Fluc reporter, luciferase luminescence, 18-24 h; 2.1% of 360,000 active; AID 504444, 2011; further: potency means the concentration at half of the fitted maximal effect; on the % scale 0 is the no-effect control and ±100 the full control effect; nearly all actives have a fitted effect of over 60% in size
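Quantitative HTS in A549 cells stably bearing an antioxidant response element-firefly luciferase construct. Inhibition of Nrf2-driven transcription was scored by luminescence after 18-24 h of compound exposure at 37 °C.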
12-LOX inh: Primary qHTS assay for inhibitors of human arachidonate 12S-lipoxygenase (ALOX12): Round 2. Polyunsaturated fatty acid lipoxygenase ALOX12 (Homo sapiens), P18054. purified 12hLO, xylenol orange hydroperoxide absorbance. Potency, µM (top dose mostly 108 µM), without a hit: at the top dose activity change, negative = inhibition, hits mostly inhibitors. 1.1% of 580,000 active; further: potency means the concentration at half of the fitted maximal effect; on the % scale 0 is the no-effect control and ±100 the full control effect
Target sequence (P18054 whole entry, looked up): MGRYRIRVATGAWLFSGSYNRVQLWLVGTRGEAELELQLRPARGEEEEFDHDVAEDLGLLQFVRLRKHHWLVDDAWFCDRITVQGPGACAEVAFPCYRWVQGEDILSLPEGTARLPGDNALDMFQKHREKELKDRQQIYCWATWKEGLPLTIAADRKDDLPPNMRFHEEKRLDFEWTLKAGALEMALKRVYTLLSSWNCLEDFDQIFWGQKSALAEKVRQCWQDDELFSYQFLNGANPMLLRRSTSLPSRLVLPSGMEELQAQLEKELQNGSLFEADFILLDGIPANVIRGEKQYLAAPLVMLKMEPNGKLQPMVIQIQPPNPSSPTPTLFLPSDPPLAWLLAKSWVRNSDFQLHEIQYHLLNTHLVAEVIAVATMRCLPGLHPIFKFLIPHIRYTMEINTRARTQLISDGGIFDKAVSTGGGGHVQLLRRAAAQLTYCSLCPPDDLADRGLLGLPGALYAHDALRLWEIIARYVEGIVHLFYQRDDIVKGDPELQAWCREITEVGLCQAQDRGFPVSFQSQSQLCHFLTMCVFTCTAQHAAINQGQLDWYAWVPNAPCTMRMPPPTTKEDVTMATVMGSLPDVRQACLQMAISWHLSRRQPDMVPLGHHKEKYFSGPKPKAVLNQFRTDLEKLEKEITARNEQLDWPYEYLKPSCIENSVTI
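Purified human 12hLO (150 nM final) in 25 mM Hepes, 0.01% Triton X-100, pH 7.0 was preincubated 15 min at room temperature with compound. Then 40 uM arachidonic acid was added, 30 min. Hydroperoxide was read by Fe-XO absorbance ratio 573/405 nm.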
mIDH1 inhibitor: qHTS for Inhibitors of mutant isocitrate dehydrogenase 1 (IDH1): qHTS. Isocitrate dehydrogenase [NADP] cytoplasmic (Homo sapiens), O75874. IDH1-R132H enzyme, NADPH consumption, diaphorase/resazurin fluorescence. 0.093% of 390,000 active. Potency, µM (series often up to 76.6 µM), without a hit: top-dose activity change, negative = inhibition, most hits filed as inhibitors; further: potency means the concentration at half of the fitted maximal effect; on the % scale 0 is the no-effect control and ±100 the full control effect; nearly all actives have a fitted effect of over 65% in size
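IDH1-R132H (0.5 ug/mL dispensed) in pH 7.5 Tris buffer was preincubated 30 min with compound, then given a substrate mix of 0.016 mM NADPH and 2 mM alpha-KG for 80 min at room temperature; remaining NADPH was read by diaphorase/resazurin fluorescence.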
LDHA block: qHTS assay for inhibitors of human lactate dehydrogenase; 0.15% of 480,000 active; purified LDHA, NADH/diaphorase-resazurin fluorescence; active compounds read low; activity change, % (values are at about 110 or 230 µM); L-lactate dehydrogenase A chain (Homo sapiens), P00338; in the data active means activity change below about -30%; inconclusive means mostly about -25% to -30%;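 further: plate controls were DMSO wells for no effect and wells without enzyme for full effect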
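Remaining NADH was detected by diaphorase (0.133 mg/mL) converting 37 µM resazurin to fluorescent resorufin, read at 0 and 20 minutes. The preceding 5-minute room-temperature reaction used 2 nM LDHA, 0.2 mM sodium pyruvate and 0.06 mM NADH at pH 7.4.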
Nrf2 ARE act: qHTS of Nrf2 Activators; AREc32 ARE-luciferase reporter (MCF7-derived line), luminescence, 24 h; Potency, µM (highest dose often 46.1 µM), for the others: at the top dose activation, actives largely listed as activators; 0.31% of 410,000 active; AID 624171, 2012; further: potency means the concentration at half of the fitted maximal effect; % of control where 0% means no effect; nearly all actives have a fitted effect of over 65% in size
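AREc32 cells carrying an ARE-driven firefly luciferase, 1000 cells/well in OPTI-MEM with 5% FBS, dosed after overnight attachment and incubated 24 hr at 37 deg C. Steady-Glo luminescence read after 30 min at RT.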
A549 viability: Nrf2 qHTS screen for inhibitors: counterscreen for cytotoxicity | A549 ARE-Fluc cells, CellTiter-Fluor viability, 18-24 h | Potency, µM (titrated, usually from 46 µM), for the others: at the top dose activity change, negative = cytotoxicity, most hits filed as inhibitors | 0.16% of 390,000 active | AID 504648, 2011; further: potency means the concentration at half of the fitted maximal effect; on the % scale 0 is the no-effect control and ±100 the full control effect
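A549 ARE-Fluc cells in 5% FBS OPTI-MEM, 5000 cells/well, rested 2 h then exposed to compounds in concentration-response for 18-24 h at 37 °C. Viability by CellTiter-Fluor fluorescence (Ex 405/Em 525) after 30 min; luciferase luminescence (BugLite, 15 min, RT) read afterwards.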
* hit, by the source's call. Unless noted, the call rests on the fitted dose curve; in most records, active means well fitted curve in the direction sought with a large enough effect; inconclusive means small, poorly fitted or top-dose-only effect, or another doubt; inactive means no such curve, though single readings can be large; an effect the other way counts as inactive or inconclusive.

What do the screens show for `CC(=O)Nc1ccc(-c2csc(Nc3ccc(Cl)cn3)n2)cc1`?
Nrf2 block: 15µM*; 12-LOX inh: -15%; mIDH1 inhibitor: 12%; LDHA block: -16; Nrf2 ARE act: 9%; A549 viability: -18%

What do the screens show for `c1ccc(-c2nc(-c3ccco3)n3ccccc23)cc1`?
Nrf2 block: 3%; 12-LOX inh: inconclusive; mIDH1 inhibitor: 4%; LDHA block: -5; Nrf2 ARE act: 11µM*; A549 viability: 5%

Results for CCN(CC)S(=O)(=O)c1ccc(C(O)=C(C#N)c2nc3ccccc3n2C)cc1 ?
Nrf2 block: 23µM*; 12-LOX inh: 2%; mIDH1 inhibitor: -1%; LDHA block: -4; Nrf2 ARE act: -1%; A549 viability: -18%

What do the screens show for `O=C(NCCOc1ccccc1)c1cc(C(=O)NCCOc2ccccc2)cc([N+](=O)[O-])c1`?
Nrf2 block: -4%; 12-LOX inh: -12%; mIDH1 inhibitor: 5%; LDHA block: -45*; Nrf2 ARE act: 2%; A549 viability: 1%

How did ClC(Cl)c1nnc(-c2ccccc2)c(-c2c[nH]c3ccccc23)n1 do in these assays?
Nrf2 block: 10µM*; 12-LOX inh: -12%; mIDH1 inhibitor: 3%; LDHA block: -2; Nrf2 ARE act: 4%; A549 viability: inconclusive

What do the screens show for `CCOc1ccc(NC(=O)Cc2c(C)[nH]n(-c3nc(-c4ccc(Cl)cc4)cs3)c2=O)cc1`?
12-LOX inh: 30%; LDHA block: -10

What do the screens show for `Cc1ccc(S(=O)(=O)Nc2ccc(S(=O)(=O)Nc3cc(C)nc(C)n3)cc2)cc1`?
Nrf2 block: inconclusive; 12-LOX inh: -22%; mIDH1 inhibitor: 5%; LDHA block: 3; Nrf2 ARE act: -1%; A549 viability: 0%

Results for COc1ccccc1-c1cc(NCc2cnc(C)cn2)ncn1 ?
12-LOX inh: 5.6µM*

How did Cc1ccnc(N/C=C(/Cl)C(=O)C(F)(F)F)c1 do in these assays?
12-LOX inh: 40µM*; LDHA block: -1

Results for CC(=O)c1c(C)[nH]c(C(=O)Nc2nc(-c3ccc(-c4ccccc4)cc3)cs2)c1C ?
Nrf2 block: 23µM*; 12-LOX inh: -4%; mIDH1 inhibitor: -2%; LDHA block: -8; Nrf2 ARE act: 0%; A549 viability: inconclusive

Results for CCc1nc2oc3ccccc3c(=O)c2c(=O)n1-c1ccc(C)cc1 ?
Nrf2 block: inactive; 12-LOX inh: inconclusive; mIDH1 inhibitor: 0%; LDHA block: 6; Nrf2 ARE act: inconclusive; A549 viability: -6%

Results for O=C(CSc1nnc(-c2ccco2)c(-c2ccco2)n1)c1ccccc1 ?
Nrf2 block: inconclusive; 12-LOX inh: 28µM*; mIDH1 inhibitor: -5%; LDHA block: 21; Nrf2 ARE act: inconclusive; A549 viability: -4%

How did CCCN(CC#N)CC(=O)NC(C)(C#N)C(C)C (stereo not given) do in these assays?
12-LOX inh: 41%; LDHA block: -5

How did O=Cc1ccc(Sc2ccccc2)cc1 do in these assays?
12-LOX inh: -15%; LDHA block: 11
